Screening data from PubChem BioAssay.
In the library only some 9.5% were active in any assay of this set; here they are far more common.
Pf growth 48h: inhibits P. falciparum growth in the first generation, 48 h | P. falciparum luciferase growth in erythrocytes, 48 h | Potency, µM (doses to about 28.7 µM), usual class: inhibitors | 310,000 compounds, 5.9% hits
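Cell-based growth assay: transgenic P. falciparum expressing firefly luciferase, cultured in red cells within RPMI 1640 containing 0.5% w/v Albumax, 24 mM bicarbonate and gentamycin. A drop in luciferase activity indicates inhibition.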
Pf growth 96h: P. falciparum growth inhibition at 96 hours; AID 504834; 320,000 compounds, 6.9% hits; Potency, µM (series often up to 28.7 µM), most hits filed as inhibitors; P. falciparum luciferase reporter growth, 96 h
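Delayed-death screen, second-generation endpoint: infected erythrocytes, 2% hematocrit, 0.05% parasitemia final; 96 hours at 37 C, 5% CO2; luciferase detection reagent; luminescence decrease equals reduced growth.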
SARS PLpro yeast: inhibitors of SARS-CoV papain-like protease in yeast; S. cerevisiae expressing SARS-CoV PLpro, growth rescue; Potency, µM (highest dose often 32.9 µM), actives largely listed as activators; 330,000 compounds, 0.19% hits; AID 485353; calls by dose curve; also: nearly all actives have a fitted effect of over 55% in size
RE007 growth inh: less growth of the S. pombe RE007 Vpr strain | S. pombe RE007 Vpr strain, BacTiter-Glo ATP luminescence, 24 h | Potency, µM (top dose mostly 92.2 µM), usual class: inhibitors | 360,000 compounds, 0.21% hits; active = well fitted falling curve with a large enough effect; inconclusive = small, poorly fitted or top-dose-only effect; inactive = no such curve, though single readings can be large or run the other way; also: nearly all actives have a fitted effect of over 50% in size
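Fission yeast strain RE007, carrying one chromosomally integrated HIV-1 vpr copy, was seeded at OD 0.01 in PMG+AL medium with 23 nL pinned compound. After 24 h at 30 °C and 99% humidity, viability was read by BacTiter-Glo luminescence.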
NS1 function inh: influenza NS1 inhibition; Potency, µM (titrated, usually from 46.1 µM); 270,000 compounds, 0.4% hits; calls by dose curve; also: actives are rising curves; nearly all actives have a fitted effect of over 50% in size
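Compounds were scored for reversing the slow growth caused by influenza A NS1 in S. cerevisiae, measured by optical density at 600 nm. Assay medium contained 2% galactose at pH 6.0; NS1-free yeast of the same strain were the positive control.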
Large screens that a line does not name were inactive. Unless noted, calls follow the shape of the dose curve; as a rule, active = well fitted inhibition curve with a large enough effect; inconclusive = small, poorly fitted or top-dose-only effect, or another doubt; inactive = no such curve, though single readings can be large or run the other way.

C#CCNC(=O)C1=C[C@@H](c2ccc(C(F)(F)F)cc2)[C@H](CCCO)[C@@H](OCC)O1	Pf growth 48h inconclusive, Pf growth 96h 12µM
COCCCNC(=O)c1ccc(Cn2c(=O)c3ccccc3n(Cc3cc(C)ccc3C)c2=O)cc1	Pf growth 48h 13µM (no result: Pf growth 96h)
COC(=O)C1=C(C)NC2=C(C(=O)CCC2)C1c1ccc(-c2ccsc2C(=O)OC)o1 (stereo unspecified)	Pf growth 48h inconclusive, Pf growth 96h 12µM
CC(=O)n1c2ccccc2c2ccccc21	none
CN1C(=O)CCC1c1cccnc1 (stereo unspecified)	Pf growth 96h 1.1µM (no result: SARS PLpro yeast, RE007 growth inh)
Cc1cc(NC(=O)CSc2nnc(-c3cccnc3)n2C)no1	none
CC1CC(C)CN(CCOc2ccc(Cl)cc2Cl)C1 (stereo unspecified)	Pf growth 48h 10.4µM, Pf growth 96h inconclusive
COc1cc(C(=O)OC(C)CN2CCCCC2)cc(OC)c1OC (stereo unspecified)	none
COc1ccccc1Nc1nc(-c2sc(NC(=O)c3cccc(Cl)c3)nc2C)cs1	Pf growth 48h inconclusive, Pf growth 96h 9.28µM (no result: RE007 growth inh)
COc1ccc(F)cc1C(=O)C1CCCN(C(=O)C2=C(C)OCCO2)C1 (stereo unspecified)	none
COc1ccccc1CNC(=O)[C@H](C)NC(=O)C1CCN(C(=O)[C@@H](N)CC(C)C)CC1	none
COc1ccc(C(c2c(C)[nH]n(-c3ccccc3)c2=O)c2c(C)[nH]n(-c3ccccc3)c2=O)cc1OC	Pf growth 96h inconclusive, SARS PLpro yeast 12.6µM
O=C(Nc1ccc(Oc2cccc(C(F)(F)F)c2)nc1)c1ccccc1	Pf growth 48h 10µM, Pf growth 96h 15µM
COc1ccc(Cl)c2sc(N(CCN(C)C)C(=O)C3=COCCO3)nc12	none (no result: Pf growth 48h, Pf growth 96h, SARS PLpro yeast, NS1 function inh)
COC1=C(Nc2ccc(C)cc2)C(=O)c2ccccc2C1=O	Pf growth 48h 2.3µM, Pf growth 96h 1.2µM, RE007 growth inh inconclusive
O=C(Nc1ccc(NC(=O)c2ccco2)cc1)c1ccco1	Pf growth 96h inconclusive
C/C=C/c1ccc2c(c1)O[C@H](CN(C)CC1CCOCC1)[C@@H](C)CN([C@H](C)CO)S2(=O)=O	none (no result: Pf growth 48h, Pf growth 96h, SARS PLpro yeast, NS1 function inh)
COc1ccc(-c2cc(C(F)(F)F)n3ncc(C(=O)N4CCCCC4c4cccnc4)c3n2)cc1 (stereo unspecified)	Pf growth 48h 2.9µM (no result: NS1 function inh)
C=CCNc1nc(NCCN2CCOCC2)nc(N2CCOCC2)n1	none
CC(C)(C)c1ccc(S(=O)(=O)N2CCC(CO)(CC3CCCCO3)CC2)cc1 (stereo unspecified)	Pf growth 48h 2.3µM, Pf growth 96h inconclusive
CCOc1ccc(N(C(=O)c2snc(C(N)=O)c2N)C(C(=O)NC2CCCC2)c2ccncc2)cc1 (stereo unspecified)	Pf growth 96h inconclusive
O=C(Nc1ccc2oc(-c3cccnc3)nc2c1)c1ccc2c(c1)OCCO2	Pf growth 48h 8.28µM, Pf growth 96h inconclusive
Cc1ccc(Nc2nc(-c3sc(NC(=O)c4cccc(Cl)c4)nc3C)cs2)cc1	Pf growth 48h 2.33µM, Pf growth 96h 4.15µM (no result: RE007 growth inh)
COc1ccc(OC)c(C2N(c3ccc(Cl)cc3)C(=O)C3CCCN32)c1 (stereo unspecified)	Pf growth 96h 9.28µM
Cc1ccc(NS(=O)(=O)c2ccc3c(c2)NC(=O)CO3)cc1Cl	none
CO[C@H]1[C@H](O[C@H]2O[C@@H](C)[C@@H](O[C@@H]3C[C@](C)(O)[C@H](O)[C@H](C)O3)[C@@H](N(C)C)[C@@H]2O)[C@@H](CC=O)C[C@@H](C)[C@@H](O[C@H]2CC[C@H](N(C)C)[C@H](C)O2)/C=C\C=C/C[C@@H](C)OC(=O)C[C@H]1O	Pf growth 96h 2µM (no result: SARS PLpro yeast, RE007 growth inh, NS1 function inh)
CC(C)Cn1c(N)c(C(=O)CSc2ccccc2)c(=O)n(C)c1=O	none
CC(C)Cc1cc(C(=O)N2N=C(C(F)F)CC2(O)C(F)F)c2ccccc2n1 (stereo unspecified)	Pf growth 48h 13µM, Pf growth 96h 6.6µM
CN(Cc1ccccc1)C(=O)[C@@H]1CCCN1C(=O)[C@@H]1CCCN1C(=O)OC(C)(C)C	none (no result: Pf growth 48h, Pf growth 96h, SARS PLpro yeast, NS1 function inh)
CC(C)N1CCc2c(sc(NC(=O)CCc3ccccc3)c2C(N)=O)C1	Pf growth 48h inconclusive, Pf growth 96h inconclusive (no result: NS1 function inh)
COc1ccc(Cl)cc1C(=O)NCC(c1ccco1)N1CCCC1 (stereo unspecified)	Pf growth 48h inconclusive, Pf growth 96h 4.1µM
CN(C)C(=O)c1ccccc1NC(=O)Cc1cccc2ccccc12	none
NNC(=O)CN1C(c2cccc(Cl)c2)=Nc2ccc(Br)cc2C1c1ccccc1 (stereo unspecified)	Pf growth 48h 1.9µM
COc1ccccc1NC(=O)c1ccc(NC(=O)CSc2ncn[nH]2)cc1	none
CCCCC1=CC2=C(c3ccco3)C(=O)C(C)(OC(=O)c3ccc(OC)cc3)C(=O)C2=CN1CCCN(CC)CC (stereo unspecified)	Pf growth 48h inconclusive, Pf growth 96h 15µM
Cn1ccc(-c2ccccc2)n1	Pf growth 96h 1.7µM (no result: NS1 function inh)
COC(=O)c1ccc(C)cc1C1CN=NC12Cc1cc(C)ccc1C2=O (stereo unspecified)	none (no result: Pf growth 48h, Pf growth 96h, SARS PLpro yeast, NS1 function inh)
Cn1c(=O)c2c(nc(NCc3ccc4c(c3)OCO4)n2Cc2ccccc2)n(C)c1=O	Pf growth 48h 13µM
CC1(C)CCCC2=C1CC1C(=O)N(N)C(=O)C1C2 (stereo unspecified)	none
CC(=O)NO	none (no result: SARS PLpro yeast, NS1 function inh)
S=c1[nH]nc(Cn2cnc3ccccc32)n1-c1ccccc1	none (no result: NS1 function inh)
Cc1c(C(=O)N(CCO)Cc2ccccc2)oc2c(F)cccc12	Pf growth 96h inconclusive
O=C(Nc1ccc(N2CCN(C(=O)c3ccc(Cl)cc3)CC2)cc1)c1cccs1	Pf growth 48h inconclusive
CCOc1ccccc1NC(=O)CC1Nc2ccccc2NC1=O (stereo unspecified)	Pf growth 48h 2.3µM, Pf growth 96h 3.3µM, NS1 function inh inconclusive
CCOC(=O)c1cnc2c(C)cc(C)cc2c1NCCCN1CCOCC1	Pf growth 48h inconclusive
Fc1c(F)c(F)c(SCn2cc(Br)cn2)c(F)c1F	none (no result: NS1 function inh)
CCN1C(=O)[C@H]2[C@@H](c3ccc(-c4cccc(Cl)c4)cc3)N[C@@](CC(C)C)(C(=O)OC)[C@H]2C1=O	none (no result: Pf growth 48h, Pf growth 96h, NS1 function inh)
COc1ccc(Nc2nc(N)nc(CN3CCC(Cc4ccccc4)CC3)n2)cc1	Pf growth 48h 5.9µM
Cc1ccc(N(C(=O)CNC(=O)c2ccco2)C(C(=O)NC2CCCCC2)c2ccncc2)cc1F (stereo unspecified)	Pf growth 96h inconclusive
OCC1(Cc2ccccc2Cl)CCN(C/C=C/c2ccccc2)CC1	Pf growth 48h 12µM
OC(c1ccc(F)cc1)c1nc(-c2cnc3ccccc3c2)cs1 (stereo unspecified)	none (no result: Pf growth 48h, Pf growth 96h, SARS PLpro yeast, NS1 function inh)
Nc1ccc(S(=O)(=O)c2ccc(NCN3C(=O)NC(=O)C(=O)C3=O)cc2)cc1	none (no result: Pf growth 48h, Pf growth 96h, SARS PLpro yeast, RE007 growth inh)
